Results filed as inconclusive are left out. Calls of active or inactive are those of the source. Unless noted, calls follow the shape of the full dose curve.
What was measured:
[1] = qHTS assay to identify small molecule agonists of the vitamin D receptor (VDR) signaling pathway - cell viability counter screen (AID 743224; active = well fitted cell-killing curve with a large enough effect in the repeat runs; also: series mostly up to about 63 µM; % is scaled to controls: 0 for no effect and ±100 for the full control effect; nearly all actives have a fitted effect of over 50% in size)
In short: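 Viability is measured in the same wells as the VDR-bla reporter assay: after 16 h compound treatment and 2 h substrate loading, CellTiter-Glo is added and luminescence read 30 min later.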

[2] = qHTS assay to identify small molecule antagonists of the vitamin D receptor (VDR) signaling pathway - cell viability counter screen (AID 743225; active = well fitted cell-killing curve with a large enough effect in the repeat runs; also: % is scaled to controls: 0 for no effect and ±100 for the full control effect; nearly all actives have a fitted effect of over 50% in size)
In short: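 Cytotoxicity toward the VDR-bla HEK 293T line was scored by ATP-based CellTiter-Glo luminescence, read in the wells already used for the beta-lactamase readout after 16 h compound treatment under 3 nM 1-alpha,25-dihydroxyvitamin D3 stimulation.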

[3] = qHTS assay to identify small molecule agonists of the NFkB signaling pathway - cell viability counter screen (AID 1159515); also: series mostly up to about 61 µM; % is scaled to controls: 0 for no effect and ±100 for the full control effect; nearly all actives have a fitted effect of over 55% in size
In short: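 Multiplexed viability readout: after the 5 hr compound exposure and 1.5 hr FRET substrate step, CellTiter-Glo reagent went into the same NFkB-bla ME-180 wells; ATP luminescence was measured after 30 min at room temperature.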

[4] = qHTS assay to identify small molecule agonists of the endoplasmic reticulum stress response signaling pathway (AID 1159516; active = well fitted activation curve with a large enough effect in the signal ratio in the repeat runs, not every such curve was filed as active; the % refers to the signal ratio; also: % is scaled to controls: 0 for no effect and ±100 for the full control effect)
In short: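 Tox21 10K library screened in quantitative HTS format on ESRE-bla HeLa cells, a beta-lactamase reporter under ER stress response element control; 5 hr treatment, FRET read.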

[5] = qHTS assay to identify small molecule agonists of the endoplasmic reticulum stress response signaling pathway - cell viability counter screen (AID 1159517); also: series mostly up to about 61 µM; % is scaled to controls: 0 for no effect and ±100 for the full control effect; nearly all actives have a fitted effect of over 50% in size
In short: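 Cells, HeLa ESRE-bla; density, 1,500/well; dosing, 5 hr at 37 C, 5% CO2; readout, CellTiter-Glo luminescence after 30 min RT.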

[6] = qHTS assay to identify small molecule antagonists of the retinoid-related orphan receptor gamma (ROR-gamma) signaling pathway - cell viability counter screen (AID 1159520; active = well fitted cell-killing curve with a large enough effect in the repeat runs; also: % is scaled to controls: 0 for no effect and ±100 for the full control effect; nearly all actives have a fitted effect of over 50% in size)
In short: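 Cytotoxicity was read from cellular ATP (CellTiter-Glo luminescence) after 16 hr at 37 C with 1 uM doxycycline induction. The inducer was added 2 hr after compound transfer to Tet-on ROR gamma CHO cells.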

[7] = qHTS assay to identify small molecule agonists of the AP-1 signaling pathway - cell viability counter screen (AID 1159525); also: nearly all actives have a fitted effect of over 55% in size
In short: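 Luminescent ATP readout (Cell Titer Glo, 30 min RT), normalised to DMSO and tetra n-octyl ammonium bromide controls. Cells were ME-180 AP-1-bla in 0.5% dialyzed FBS Opti-MEM, with a 5 h, 37 °C compound exposure.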

[8] = qHTS assay to identify small molecule agonists of the AP-1 signaling pathway (AID 1159526); also: % is scaled to controls: 0 for no effect and ±100 for the full control effect
[9] = target: Retinoic acid receptor RXR-alpha (Homo sapiens) (UniProt P19793); test: qHTS assay to identify small molecule agonists of the RXR signaling pathway (AID 1159527); also: % is scaled to controls: 0 for no effect and ±100 for the full control effect; nearly all actives have a fitted effect of over 35% in size
In short: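 Reporter activation is measured as beta-lactamase activity via FRET substrate cleavage (emission 460/530 nm) in HEK 293T cells expressing an RXR-alpha-driven bla construct, following 16 hr compound exposure at 37 C.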

Chain of Retinoic acid receptor RXR-alpha (Homo sapiens) (P19793 whole entry, looked up): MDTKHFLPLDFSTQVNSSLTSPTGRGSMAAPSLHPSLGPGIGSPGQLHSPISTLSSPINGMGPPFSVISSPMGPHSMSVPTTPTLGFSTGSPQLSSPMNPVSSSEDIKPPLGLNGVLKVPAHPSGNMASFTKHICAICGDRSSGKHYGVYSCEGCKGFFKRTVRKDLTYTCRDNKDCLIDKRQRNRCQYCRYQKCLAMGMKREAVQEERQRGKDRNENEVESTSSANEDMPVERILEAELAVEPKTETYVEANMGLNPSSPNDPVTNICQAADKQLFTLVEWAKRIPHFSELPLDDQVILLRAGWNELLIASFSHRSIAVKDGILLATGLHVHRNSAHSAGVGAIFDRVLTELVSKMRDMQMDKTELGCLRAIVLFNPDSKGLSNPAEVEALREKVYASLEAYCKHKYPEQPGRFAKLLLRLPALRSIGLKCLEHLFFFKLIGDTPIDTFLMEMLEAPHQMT

Cc1cccc(C)c1NC(=O)CN(CC(=O)O)CC(=O)O
inactive: Potency [1] | Potency [2] | Potency [3] | Potency [4] | Potency [5] | Potency [6] | Potency [7] | Potency [8] | Potency [9]

CCN(CC)CCNC(=O)c1cc(Br)c(N)cc1OC
inactive: Potency [1] | Potency [2] | Potency [3] | Potency [4] | Potency [5] | Potency [6] | Potency [7] | Potency [8] | Potency [9]

COc1ccc(C)cc1[N+](=O)[O-]
inactive: Potency [1] | Potency [2] | Potency [3] | Potency [4] | Potency [5] | Potency [6] | Potency [7] | Potency [8] | Potency [9]

CCCCCCCN
inactive: Potency [1] | Potency [2] | Potency [3] | Potency [4] | Potency [5] | Potency [6] | Potency [7] | Potency [8] | Potency [9]

COc1cc2nc(Cl)nc(N)c2cc1OC
inactive: Potency [1] | Potency [2] | Potency [3] | Potency [4] | Potency [5] | Potency [6] | Potency [7] | Potency [8] | Potency [9]

CN1Cc2cc(C(=O)N3CCC(C4CCNCC4)CC3)ccc2NC(CC(=O)O)C1=O (configuration not stated)
inactive: Potency [1] | Potency [2] | Potency [3] | Potency [4] | Potency [5] | Potency [6] | Potency [7] | Potency [8] | Potency [9]

NCc1ccccc1Sc1ccccc1CO
inactive: Potency [1] | Potency [2] | Potency [3] | Potency [4] | Potency [5] | Potency [6] | Potency [7] | Potency [8] | Potency [9]

O=[N+]([O-])c1ccc(NCCO)c(OCCO)c1
inactive: Potency [1] | Potency [2] | Potency [3] | Potency [4] | Potency [5] | Potency [6] | Potency [7] | Potency [8] | Potency [9]

CCOC(=O)c1cccnc1
inactive: Potency [1] | Potency [2] | Potency [3] | Potency [4] | Potency [5] | Potency [6] | Potency [7] | Potency [8] | Potency [9]

CCCCC(CC)COC(=O)COc1ccc(Cl)cc1Cl (configuration not stated)
inactive: Potency [1] | Potency [2] | Potency [3] | Potency [4] | Potency [5] | Potency [6] | Potency [7] | Potency [8] | Potency [9]

CCCCOC(=O)CCCCCCCC(=O)OCCCC
inactive: Potency [1] | Potency [2] | Potency [3] | Potency [4] | Potency [5] | Potency [6] | Potency [7] | Potency [8] | Potency [9]

C=C1[C@H]2CC[C@@H]3[C@H]2C(C)(C)CCC[C@]13C
inactive: Potency [1] | Potency [2] | Potency [3] | Potency [4] | Potency [5] | Potency [6] | Potency [7] | Potency [8] | Potency [9]

Cc1ccc(C(C)OC(=O)C2(C)CCC(C(=O)O)C2(C)C)cc1 (configuration not stated)
inactive: Potency [1] | Potency [2] | Potency [3] | Potency [4] | Potency [5] | Potency [6] | Potency [7] | Potency [8] | Potency [9]

OCCN1CCN(CCCN2c3ccccc3C=Cc3ccccc32)CC1
inactive: Potency [1] | Potency [2] | Potency [3] | Potency [4] | Potency [5] | Potency [6] | Potency [7] | Potency [8] | Potency [9]

CC[N+](C)(CC)CCOC(=O)C(O)(c1ccccc1)C1CCCCC1 (configuration not stated)
inactive: Potency [1] | Potency [2] | Potency [3] | Potency [4] | Potency [5] | Potency [6] | Potency [7] | Potency [8] | Potency [9]

CC(C)(C)Cl
inactive: Potency [1] | Potency [2] | Potency [3] | Potency [4] | Potency [5] | Potency [6] | Potency [7] | Potency [8] | Potency [9]

CC(CSC(=O)c1ccccc1)C(=O)N1C[C@@H](Sc2ccccc2)C[C@H]1C(=O)O (some centres not stated)
inactive: Potency [1] | Potency [2] | Potency [3] | Potency [4] | Potency [5] | activity, negative = cytotoxicity [6] 3.47% [at 19 µM] | viability change, negative = cytotoxic [7] -2.27% [at 15.8 µM] | activation [8] 17.2% [at 15.8 µM] | activation [9] -12.9% [at 15.8 µM]

CCCCCCCCCCCc1ccccc1
inactive: Potency [1] | Potency [2] | Potency [3] | Potency [4] | Potency [5] | Potency [6] | Potency [7] | Potency [8] | Potency [9]

CCCC(=O)Nc1ccc(O)c(C(C)=O)c1
inactive: Potency [1] | Potency [2] | Potency [3] | Potency [4] | Potency [5] | Potency [6] | Potency [7] | Potency [8] | Potency [9]

O=C1C(O)=C(O)C(=O)C(O)=C1O
inactive: Potency [1] | Potency [2] | Potency [3] | Potency [4] | Potency [5] | Potency [6] | Potency [7] | Potency [8] | Potency [9]

CC(=O)NO
inactive: Potency [1] | Potency [2] | Potency [3] | Potency [4] | Potency [5] | Potency [6] | Potency [7] | Potency [8] | Potency [9]

O=C(O)c1ccc(S(=O)(=O)O)cc1C(=O)O
inactive: Potency [1] | Potency [2] | Potency [3] | Potency [4] | Potency [5] | Potency [6] | Potency [7] | Potency [8] | Potency [9]

CC(CC=O)c1ccccc1 (configuration not stated)
inactive: Potency [1] | Potency [2] | Potency [3] | Potency [4] | Potency [5] | Potency [6] | Potency [7] | Potency [8]

CCCCC(=O)OCC(=O)[C@H]1[C@H](C)C[C@H]2[C@@H]3C[C@H](F)C4=CC(=O)C=C[C@]4(C)[C@@]3(F)[C@@H](O)C[C@@]21C
inactive: Potency [2] | Potency [3] | Potency [4] | Potency [5] | Potency [6] | Potency [7] | Potency [8] | Potency [9]

Cc1cc(C(=O)O)ccc1[N+](=O)[O-]
inactive: Potency [2] | Potency [3] | Potency [4] | Potency [5] | Potency [6] | Potency [7] | Potency [8] | Potency [9]

Source: PubChem BioAssay (Tox21)
